Among all 1,300 compounds or so, about 140 (11%) were called active. No rule for the calls is given here. A selection follows. Results with a measured potency or affinity are listed apart.
Molecular target: Prostaglandin E2 receptor EP2 subtype (Homo sapiens) (UniProt P43116)
Assay: compounds shifting PGE2 potency at EP2 – cell-based, human EP2, PGE2 EC50 shift, dose response (AID 1421)
Conditions: EP2-expressing cells, PGE2 EC50 shift by compound; at 20 µM

Chain of Prostaglandin E2 receptor EP2 subtype (Homo sapiens) (P43116 whole entry, looked up): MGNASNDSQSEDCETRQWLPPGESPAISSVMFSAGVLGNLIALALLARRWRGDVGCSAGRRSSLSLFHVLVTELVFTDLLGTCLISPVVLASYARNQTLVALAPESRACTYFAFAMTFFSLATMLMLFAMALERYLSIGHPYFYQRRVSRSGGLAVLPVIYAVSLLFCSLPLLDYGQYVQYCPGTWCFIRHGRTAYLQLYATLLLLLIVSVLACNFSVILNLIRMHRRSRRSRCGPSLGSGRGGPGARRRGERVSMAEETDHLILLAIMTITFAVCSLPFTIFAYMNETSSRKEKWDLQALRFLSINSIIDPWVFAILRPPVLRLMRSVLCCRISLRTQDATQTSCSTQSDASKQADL

PGE2 EC50 with compound, inactive:
Cc1ccc(C(=O)N2N=C(c3ccccc3)CC2(O)C(F)(F)F)o1 (stereo unspecified) 0.31 nM
CCOc1cc(/C=N/NC(N)=O)ccc1OC(=O)c1ccc(C)cc1 0.42 nM
Cc1ccc2nc(-c3ccncc3)cc(-c3ccccc3)c2c1 0.17 nM
Nc1nc(Cc2ccccc2)nc(Cc2ccccc2)c1-c1ccccc1 0.43 nM
CC(C)c1ccc(OCC(=O)NC(=S)Nc2ccc3c4c(cccc24)CC3)cc1 18.6 nM
O=c1c2c(n3nnnc3n1-c1ccccc1)-c1ccccc1CC21CCCC1 0.77 nM
Nn1cnc2c(c1=O)C1(CCCCC1)Cc1ccccc1-2 0.34 nM
CCCn1c(SCC(=O)Nc2sc(C)c(C)c2C(=O)OCC)nc2c1c(=O)n(C)c(=O)n2C 0.47 nM
CCCCN1C=C(C(=O)OC)C(c2ccccc2Cl)C(C(=O)OC)=C1 0.38 nM
COc1ccc(C(=O)c2cnc3ccccc3c2-c2ccccc2)cc1 0.79 nM
CCCCOc1c(Br)cc(/C=N/O)cc1OCC 0.48 nM
O=C(CSc1nnc(-c2cc3ccccc3cc2O)n1Cc1ccco1)c1ccc(F)cc1 0.83 nM
COC(=O)c1c(NC(=O)CSc2nnc(-c3cccnc3)n2Cc2ccco2)sc(C)c1C 0.69 nM
CC(=O)c1ccc(S(=O)(=O)NCCCC(=O)NCCc2ccccn2)cc1 0.92 nM
CC(C)Cc1nc2sc3c(=O)[nH]cnc3c2c2c1CCC2 0.65 nM
C#CCSc1nc(Cc2ccc(Cl)cc2)nc2ccccc12 0.25 nM
Cc1cc(C(=O)CSc2nc3ccccc3c(=O)n2C)c(C)n1Cc1ccc2c(c1)OCO2 0.29 nM
CC(C)CCn1c(N2CCN(c3cccc(Cl)c3)CC2)nc2c1c(=O)[nH]c(=O)n2C 0.57 nM
COc1ccc(Cn2c(-c3ccc(OC)cc3)nc3ccccc32)cc1 0.8 nM
Clc1ccc(Cn2c(/C=C/c3ccco3)nc3ccccc32)cc1 0.66 nM
N#CCSc1nc2sc3c(c2c(=O)n1C1CCCCC1)CCCC3 0.32 nM

Source: PubChem BioAssay AID1421 (Emory University Molecular Libraries Screening Center, 2008)
